# Source: PubChem BioAssay AID504834 (National Center for Advancing Translational Sciences (NCATS), 2011)
# Screen size: about 320,000 compounds; about 22,000 (6.9%) were called active. Not shown: some 27% with an inconclusive outcome. Calls come from the whole dose curve; as a rule, active = well fitted inhibition curve with a large enough effect; inconclusive = small, poorly fitted or top-dose-only effect, or another doubt; inactive = no such curve, though single readings can be large or run the other way. Only a selection was taken, and actives are over-represented in it overall.
# Assay: Primary qHTS for delayed death inhibitors of the malarial parasite plastid, 96 hour incubation
# Settings: P. falciparum luciferase reporter growth; series mostly up to 28.7 µM; activity change, negative = inhibition: at the top concentration
# How it was run: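 96 h incubation, 37 C, 5% CO2, of luciferase-reporter P. falciparum-infected RBCs (2% hematocrit, 0.05% parasitemia final) with test compounds; endpoint luminescence.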
# % is set by controls: 0 for no effect and ±100 for the full control effect; potency is the fitted concentration of half-maximal effect.
SMILES,"activity change, negative = inhibition",Potency
CC1CCCCC1NC(=O)CN1CCC(O)(c2ccc3c(c2)OCO3)CC1 (stereo not drawn),,13.1 µM (active)
CCCCCC1CC(COc2ccccc2)OC1=O (stereo not drawn),35.3% (inactive),
Cc1ccc(OC(=O)c2cncc(Br)c2)c(C)c1,19.6% (inactive),
CC(C)(C)c1cc(C(=O)N/N=C/c2ccc([N+](=O)[O-])s2)n[nH]1,,1.65 µM (active)
COC(=O)C1=C(c2ccc(F)cc2F)C[C@@H]2CC[C@H]1N2C(=O)NC1CC1,39.5% (inactive),
Cc1nnsc1C(=O)NCc1c(F)cccc1Cl,6.81% (inactive),
CC(C)(C)[Si](OCC[C@@H]1C[C@@]1(C)[C@@H](NP(=O)(c1ccccc1)c1ccccc1)c1ccccc1)(c1ccccc1)c1ccccc1,,2.33 µM (active)
Cc1ccc(C23CC4CC(CC(C(=O)NCC(=O)O)(C4)C2)C3)cc1,-2.65% (inactive),
N/C(=N\OC(=O)COc1ccc([N+](=O)[O-])cc1)c1ccc(Br)cc1,16.2% (inactive),
CC1=NN(c2cccc(Cl)c2)C(=O)C12CC(C)=C(C)CS2 (stereo not drawn),,3.7 µM (active)
Clc1ccc(-c2csc(-c3ccncc3)n2)cc1,,0.185 µM (active)
COc1ccc(OC)c(/C=N/NC(=O)c2ccc[n+](CC(=O)c3ccccc3)c2)c1,13.8% (inactive),
Cn1nc(C(C)(C)C)c([N+](=O)[O-])c1C(N)=O,5.19% (inactive),
CC(=O)Nc1cccc(C(=O)OCN2C(=O)c3ccccc3C2=O)c1,-2.17% (inactive),
Cc1cccc(OCC(=O)NCC(=O)N/N=C/c2ccc(N(C)C)cc2)c1,,7.38 µM (active)
O=C(COc1ccc(-n2cnnn2)cc1)Nc1ccccc1Cl,7.51% (inactive),
COc1ccc(-c2cnc(SCCNC(=O)c3ccc4c(c3)OCO4)[nH]2)cc1,-6.78% (inactive),
COC(=O)C1=C(c2ccc(F)cc2OCc2ccccc2)C[C@@H]2CC[C@H]1N2C(=O)NCc1ccc2[nH]ccc2c1,,5.86 µM (active)
O=C(NCCc1csc(-c2ccccc2)n1)c1ccccc1F,0.738% (inactive),
O=C(CN1CCN(S(=O)(=O)c2ccc(Cl)s2)CC1)N1CCCCC1,-16.4% (inactive),
COc1ccc(C(=O)N2CCN(c3ncccn3)CC2)cc1S(=O)(=O)N1CCOCC1,29.3% (inactive),
O=C(NC1CCCCC1)C1CCC(CNS(=O)(=O)c2ccccc2)CC1 (stereo not drawn),17% (inactive),
CN(Cc1ccccc1)C(=O)COc1ccccc1,149% (inactive),
Cc1c(C)c2ccc(OCC(=O)N3CCC(C(=O)O)CC3)c(C)c2oc1=O,3.28% (inactive),
Clc1ccc(Nc2ncnc3c2nnn3Cc2ccccc2)cc1,-4.29% (inactive),
CCOCCCN(C)C1CCN(C(=O)c2oc3ccccc3c2NC(=O)COc2cccc(C)c2)CC1,,13.1 µM (active)

SMILES,"activity change, negative = inhibition",Potency
CC(CC(=O)N1CCN(c2ccccc2)CC1)c1ccccc1 (stereo not drawn),20.5% (inactive),
COc1ccc(N(C)C(=O)C2CCN(S(=O)(=O)c3cccc4nsnc34)CC2)cc1,43.7% (inactive),
CCOC(=O)c1c(C)n(C)c2ccc(OC)c(NS(=O)(=O)CC)c12,-42.6% (inactive),
CSCCC(NC(=O)COc1ccccc1)C(=O)OCCOc1ccc(F)cc1 (stereo not drawn),13.2% (inactive),
O=[N+]([O-])c1ccc(NC(=S)N2CCN(c3ccccn3)CC2)cc1,0% (inactive),
Cc1nc2cc(NC(=O)Nc3cccc(F)c3)ccc2n1C,-38.2% (inactive),
COc1ccc(NC2CCCN(C(=O)c3ccncc3)C2)cc1 (stereo not drawn),8.58% (inactive),
Cn1cccc1C(=O)NNC(=O)COc1ccc(Br)cc1,25.8% (inactive),
O=c1[nH]c(=O)n(-c2ccc(F)cc2)c(O)c1C=NCCN1CCCCC1,-0.537% (inactive),
CN1C2CCC1CC(NC(=O)c1ccc([N+](=O)[O-])cc1)C2 (stereo not drawn),24.1% (inactive),
COC(OC)c1ccnc(SCc2ccccc2Cl)n1,4.36% (inactive),
Cc1cc(NC(=O)CCC(=O)N(Cc2ccccc2)C(C(=O)NC2CCCC2)c2ccc(C)o2)no1 (stereo not drawn),-28.2% (inactive),
Cc1ccc(NC(=S)N(CCN(C)C)Cc2cccs2)cc1C,14.5% (inactive),
O=C(Nc1cccc(Br)c1)c1ccc2snnc2c1,-23.8% (inactive),
Cc1sc2nc(SCC(N)=O)n(C)c(=O)c2c1C,92.6% (inactive),
CN(C(=O)c1ccccn1)c1nnc(-c2ccccn2)s1,0% (inactive),
N#CCCN1CCN(S(=O)(=O)c2ccc(S(=O)(=O)N3CCCC3)cc2)CC1,13.4% (inactive),
O=C1Nc2ccccc2/C1=C/c1ccnc2ccccc12,0.418% (inactive),
CC(C)(C)c1nc(NCC2CCCO2)c2nnn(Cc3ccccc3)c2n1 (stereo not drawn),-41.5% (inactive),
COc1ccc(CN2CCCC(C(=O)N3CCCCC3)C2)cc1 (stereo not drawn),26.6% (inactive),
COc1ccccc1CCNC(=O)CN1C(=O)NC2(CCCC2)C1=O,-0.162% (inactive),
O=C(CNCc1cccs1)Nc1cc(S(=O)(=O)N2CCCC2)ccc1Cl,-2.83% (inactive),
CC(=O)N1c2ccc(S(=O)(=O)N(C)CC(=O)N(C)Cc3ccccc3)cc2CC1C (stereo not drawn),33% (inactive),
COc1ccc(C(CC(=O)O)NC(=O)Cc2ccccc2)cc1 (stereo not drawn),,2.94 µM (active)
COc1ccc(-n2cnnc2SCC(=O)Nc2cccc(S(N)(=O)=O)c2)cc1,-2.69% (inactive),
Cc1ccc(NC(=O)Cn2nnc(C(=O)NCc3ccco3)c2N)c(C)c1,-25.7% (inactive),

SMILES,"activity change, negative = inhibition",Potency
CC1CN(C(=O)CCC(=O)NC2CCN(Cc3ccccc3)CC2)c2ccccc2O1 (stereo not drawn),4.48% (inactive),
CCN(CC)S(=O)(=O)c1cccc(C(=O)Nc2ccccc2)c1,-28% (inactive),
OC(c1nc2ccc(F)cc2[nH]1)C(O)c1nc2ccc(F)cc2[nH]1 (stereo not drawn),71.5% (inactive),
CC(=O)c1c(C)oc2ccc(NS(=O)(=O)c3ccc(C(=O)O)cc3)cc12,-28% (inactive),
Fc1ccccc1C(c1nnnn1Cc1ccc2c(c1)OCO2)N1CCN(Cc2ccccc2)CC1 (stereo not drawn),,1.85 µM (active)
CC12CCC(C(=O)N(c3cccc(Cl)c3)C1=O)C2(C)C (stereo not drawn),86.3% (inactive),
Cc1ccc(NC(=O)C2CCCN2S(=O)(=O)c2cccc3cccnc23)c(C)c1 (stereo not drawn),-6.33% (inactive),
COCCNC(=O)COc1ccc(C)c(C)c1,24.7% (inactive),
CN(C(=O)CN1C(=O)S/C(=C\c2ccccc2F)C1=O)C1CCS(=O)(=O)C1 (stereo not drawn),6.95% (inactive),
O=S(=O)(NC1CCN(S(=O)(=O)c2ccc3c(c2)OCCO3)CC1)c1c(F)cccc1F,,11.7 µM (active)
Clc1cccc(-c2nc(NCC3CCCO3)c3ccccc3n2)c1 (stereo not drawn),37.3% [at 5.75 µM] (inactive),
O=C(O)c1ccc(NS(=O)(=O)c2ccc3c(c2)C(=O)c2cc(S(=O)(=O)Nc4ccc(C(=O)O)cc4)ccc2-3)cc1,,0.329 µM (active)
O=C(NC1CCCCC1)c1cc(C2CC2)on1,90.7% (inactive),
COC(=O)c1cc(C(=O)NC(C)C2CC3CCC2C3)cc([N+](=O)[O-])c1 (stereo not drawn),0% (inactive),
Cc1cc(/C=N/NC(=O)c2cccnc2)c(C)n1CC(C)C,33.1% [at 5.75 µM] (inactive),
O=C1CCCN1C(=O)COc1ccc([N+](=O)[O-])cc1,-14.5% (inactive),
COc1ccc(-n2c(=O)[nH]c3cc(C(=O)NCCc4ccc(OC)c(OC)c4)ccc3c2=O)c(OC)c1,184% (inactive),
Cn1cnc([N+](=O)[O-])c1Sc1ccccc1,,11.7 µM (active)
CN(Cc1ccc(F)cc1Cl)S(=O)(=O)c1cccs1,0.235% (inactive),
COc1ccc(NC(=O)c2cn(-c3ccccc3)nc2SC)cc1,32.2% (inactive),
Cc1ccc2c(=O)cc(C(=O)NCCc3ccc(S(N)(=O)=O)cc3)oc2c1C,22.4% (inactive),
O=C(CSc1nnc2n1CCCN2)c1ccccc1,78.5% (inactive),
CN(CC#CCC(c1ccccc1)c1ccccc1)C(C)(C)C,,4.65 µM (active)
CC(=O)NC1C(OCc2ccccc2)OC(COC(C)=O)C(OC(C)=O)C1OC(C)=O (stereo not drawn),-29.8% (inactive),
CNC(=O)c1sc(NCc2ccccc2OC)nc1C,8.94% (inactive),
COc1ccc(C(=O)NC2CC(C)(C)Cc3c2cnn3-c2ccccc2C)o1 (stereo not drawn),9.64% (inactive),

SMILES,"activity change, negative = inhibition",Potency
CN1CCc2nc(SC(C(=O)O)c3ccccc3)c(C#N)c(-c3cccs3)c2C1 (stereo not drawn),2.82% (inactive),
CCOc1ccc(Cn2nnc(C(=O)NCc3ccccc3)c2N)cc1,2.1% (inactive),
CN(CC(=O)Nc1ccccc1C(F)(F)F)C(=O)Cc1ccccc1F,3.57% (inactive),
COc1cccc(CNC(=O)c2n[nH]c3ccccc23)c1,82.7% (inactive),
CCCOc1ccc(NC(=O)C2OC3OC(C)(C)OC3C3OC(C)(C)OC23)cc1 (stereo not drawn),,10.4 µM (active)
COc1ccc(-c2csc(NC(=O)COC(=O)c3ccc(Br)o3)n2)cc1,212% (inactive),
CCC(=O)Nc1ccc(C(=O)Nc2cccc(OC)c2)cc1,25.3% (inactive),
Cc1cccc(C)c1NC(=O)CSc1nc2c([nH]1)c(=O)n(C)c(=O)n2C,-3.18% (inactive),
COc1ccc(N(CCC(=O)NCCc2ccccc2)S(=O)(=O)c2ccc(C)cc2C)cc1,28% (inactive),
CCN(C(=O)COC(=O)c1sccc1C)c1c(N)n(Cc2ccccc2)c(=O)[nH]c1=O,-27.9% (inactive),
COc1ccc(OC)c(S(=O)(=O)N(C)CC(=O)N2CCN(c3ccccc3)CC2)c1,3.74% (inactive),
CN(Cc1ccc(F)cc1)C(=O)COc1ccc2ccccc2c1,20.5% (inactive),
Cc1ccc(NC(=O)COc2ccc(/C=C3/NC(=O)NC3=O)cc2)cc1,65.7% (inactive),
CCOc1ccc(C(CC(=O)O)NC(=O)COc2ccccc2)cc1 (stereo not drawn),,10.4 µM (active)
Nc1nnc(SCC(=O)NCC(=O)Nc2ccc(F)c(F)c2F)s1,10.7% (inactive),
COc1ccc(CCNC(=O)CSc2nnc(-c3cccc(F)c3)o2)cc1OC,278% (inactive),
COc1ccc(CNC(=O)COC(=O)c2c(C)nn(-c3ccccc3)c2C)cc1OC,53.4% (inactive),
Cc1cccc(NC(=O)c2ccc3ccccc3n2)n1,32% (inactive),
Cc1ccc(N2CC(C(=O)Nc3ccc(S(=O)(=O)N4CCCC4)cc3)CC2=O)cc1C (stereo not drawn),49.4% (inactive),
CCOC(=O)COc1ccc([N+](=O)[O-])cc1,,0.415 µM (active)
Cc1ccc(NC(=O)COC(=O)CNC(=O)c2ccc(Cl)cc2Cl)cc1S(=O)(=O)N1CCOCC1,-9.37% (inactive),
Fc1ccc(CNc2nc3ccccc3n3nnnc23)cc1,,14.7 µM (active)
O=C(CSc1nc(Nc2ccccc2)nc(N2CCOCC2)n1)Nc1cc(Cl)ccc1O,,5.22 µM (active)
O=C(O)c1ccccc1NC(=S)NC(NC(=O)c1ccccc1[N+](=O)[O-])C(Cl)(Cl)Cl (stereo not drawn),,13.1 µM (active)
O=C(O)c1ccccc1CSc1nc2ccccc2s1,58.7% (inactive),
